Only a selection was taken, and hits are over-represented in it overall.
PI5P4Ka inh: PI5P4K alpha (human) kinase inhibition; max response, %; hit rate 1.2% among 330,000; PI5P4Kalpha enzyme, ADP-Glo luminescence, 60 min; active compounds read low; active = max response of -50% or lower; inconclusive = between -30% and -50%; inactive = -30% or higher; also: value at the top dose of about 77 µM
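Reactions run in 0.038 M HEPES pH 7.4, 0.28 mM EGTA, 0.1% CHAPS and 5% DMSO, with PI5P4Kalpha, substrate, compound and 5 microM ATP final, one hour at room temperature. Readout is ADP-Glo luminescence.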
PI4K2A inh: inhibitors of human PI4K2A; Q9BTU6; purified PI4K2A, ADP-Glo luminescence, 1 h; active compounds read low; activity change, negative = inhibition, % at 76.9 µM; hit rate 0.13% among 420,000; AID 1346378; in the data active = activity change below about -50%; inconclusive = mostly about -30% to -49%;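 also: -100% = wells without enzyme as full effect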
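Compounds are screened against recombinant PI4K2A using PI as substrate and ATP, the latter dispensed at 300 microM. Reactions run one hour at ambient temperature before ADP-Glo detection; full inhibition defined by wells lacking enzyme.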
Tb PGK inh: T. brucei PGK inhibition. hit rate 0.043% among 380,000. P07378. Potency, µM (series often up to 57.5 µM), inactives show at the highest dose activity change, negative = inhibition, actives largely listed as inhibitors. PGK/GAPDH coupled, Kinase-Glo luminescence, 60 min; also: potency is read from the fitted curve at half-maximal effect; nearly all actives have a fitted effect of over 60% in size
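Recombinant glycosomal PGK reaction used 1,3-bisphosphoglycerate generated in-well by GAPDH (100nM final) in 100mM TEA pH 7.6, 5mM MgCl2, 0.01% Tween-20. After 60 minutes at room temperature, ATP was read by Kinase-Glo Plus luminescence end-point.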
Pin1 inhibitor: inhibitors of human Pin1; Q13526; Pin1 FP peptide displacement, HiFluor488, 10 min; Potency, µM (series often up to 115 µM), inactives show top-dose activity, negative = inhibition, hits mostly inhibitors; hit rate 0.009% among 390,000; AID 504891; active = well fitted inhibition curve with a large enough effect in the polarisation, with a control signal flat, not every such curve was filed as active; inconclusive = small, poorly fitted or top-dose-only effect, or effect the other way, or a change in a side signal; inactive = no such curve, though single readings can be large or run the other way; the % refers to the polarisation; also: potency is read from the fitted curve at half-maximal effect
Target sequence (Q13526 whole entry, looked up): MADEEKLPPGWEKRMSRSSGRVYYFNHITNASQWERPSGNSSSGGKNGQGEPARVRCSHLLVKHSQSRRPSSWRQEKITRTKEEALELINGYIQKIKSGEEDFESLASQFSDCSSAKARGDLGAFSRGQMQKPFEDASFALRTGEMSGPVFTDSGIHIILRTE
ADP-Glo interf: interferes with ADP-Glo detection without enzyme present. shares compounds with PI5P4Ka inh. ADP-Glo detection counter-screen, luciferase luminescence, no enzyme. Potency, µM (titrated, usually from 76.9 µM), for inactives: at the highest dose activity change, negative = inhibition, actives largely listed as inhibitors. 1,100 tested, under 10 active. AID 743285
* hit, by the source's call; i = inactive; ? = inconclusive; · = no result given. Unless noted, calls follow the shape of the dose curve; as a rule, active = well fitted curve in the direction sought with a large enough effect; inconclusive = small, poorly fitted or top-dose-only effect, or another doubt; inactive = no such curve, though single readings can be large; an effect the other way counts as inactive or inconclusive. Unless noted, % is scaled to controls: 0 for no effect and ±100 for the full control effect.

SMILES	PI5P4Ka inh	PI4K2A inh	Tb PGK inh	Pin1 inhibitor	ADP-Glo interf
C/C(=N\NC(=S)NC(C)C)c1ccc2c(c1)OCCO2	2	-4	i	6%	·
COc1ccc(CNC(=O)Cc2ccc(NC(=O)C3=C(C)OCCS3)cc2)cc1	-51*	-14	-6%	0%	-2%
O=C(Cc1ccc(S(=O)(=O)N2CCOCC2)s1)NC1CCCCC1	-51*	-4	-10%	8%	-9%
Cc1ccc(CNC(=O)CCS(=O)(=O)c2ccc(Cl)cc2)cc1	-94*	-3	-19%	0%	-10%
Oc1cccc(-c2c3nc(c(-c4cccc(O)c4)c4ccc([nH]4)c(-c4cccc(O)c4)c4nc(c(-c5cccc(O)c5)c5ccc2[nH]5)CC4)C=C3)c1	·	-23	·	·	·
O=C1Cc2cc(S(=O)(=O)N3CCN(c4ccccc4)CC3)ccc2N1	-1	0	7%	?	·
O=C(CSc1n[nH]c(-c2cccnc2)n1)OC1CCCCC1	-66*	1	9%	-2%	-8%
COc1cccc(CNC(=O)COC(=O)c2c(C)nn(-c3ccccc3)c2Cl)c1	-59*	-15	-5%	3%	6%
CCOc1ccccc1N1CSC2=C(C#N)C(c3c(OC)ccc4ccccc34)CC(=O)N2C1 (centres undefined)	-85*	-16	4%	17%	-5%
Cc1c(C(=O)N2CCCC2)oc2ccc(Br)cc12	-61*	0	4%	3%	-5%
COc1ccc(C(C)C)cc1-c1cc(C(=O)NCc2cccc(C(F)(F)F)c2)[nH]n1	2	3	·	·	·
Cc1sc(NC(=O)c2sc3nc4c(C)cccc4cc3c2N)c(C#N)c1C	-63*	-1	-1%	?	-6%
CCC(=O)NC(c1ccccc1OC)c1ccc2cccnc2c1O (centres undefined)	·	5	·	?	·
C=CC(=O)Nc1cccc(Oc2ccnc(Nc3ccc(N4CCN(C)CC4)cc3)n2)c1	-10	3	-6%	10%	·
CC(C)(C)n1nnnc1C(c1ccccc1)N1CCN(c2ccc(C(F)(F)F)cn2)CC1 (centres undefined)	3	-1	·	·	·
CC(=O)c1cccc(NC(=O)C2CCCN2S(=O)(=O)c2cccs2)c1 (centres undefined)	6	1	7%	·	·
Cc1[nH]c2ccccc2c1CC#N	9	2	5%	1%	·
C/C=C(/C)C(=O)Nc1cccc(C2=NOC3(C2)C[C@H](C(N)=O)N(C(=O)Cc2ccc([N+](=O)[O-])cc2)C3)c1 (some centres undefined)	-7	3	-4%	5%	·
S=C(NCCCc1cnc[nH]1)NCCCN(Cc1ccc(Cl)cc1)c1ccc(Br)cc1	·	·	·	-2%	·
CCSc1nc2sc3c(c2c(=O)n1CC)CCC3	5	-4	-2%	-3%	·
O=C(CCS(=O)(=O)c1ccc(Br)cc1)NCc1ccc(F)cc1	?	-8	?	-3%	-3%
O=C(Nc1nnc(-c2ccc(Cl)cc2)o1)c1nc2ccccc2s1	-50*	1	-6%	6%	-1%
O=C(Nc1nc2ccccc2[nH]1)c1ccc(OC(F)F)cc1	1	-13	-10%	-10%	·
CCC(=O)Oc1ccc(C(=O)Nc2c[nH]c(=O)[nH]c2=O)cc1	-53*	-2	-14%	-4%	-6%
Cc1nn(-c2nc3ccccc3[nH]2)c(=O)c2ccccc12	-60*	-81*	?	0%	?
SMILES	PI5P4Ka inh	PI4K2A inh	Tb PGK inh	Pin1 inhibitor	ADP-Glo interf
COc1ccc(-c2ccc3ncnc(NCc4cccs4)c3c2)cc1	·	·	·	3%	·
OC(c1ccc(Cl)c(F)c1)c1ncc(-c2ccc(Oc3ccccc3)cc2)[nH]1 (centres undefined)	-57*	0	·	·	-5%
O=C(OCC#CCSc1nnc(-c2cccc3ccccc23)o1)c1sc(Cl)c(Cl)c1Cl	·	·	·	-5%	·
CC(C)(C)NC(=O)C(c1cccc2ccccc12)n1c(=O)c(-c2ccccc2)nc2ccccc21 (centres undefined)	3	0	·	·	·
O=C(Cc1ccc(S(=O)(=O)N2CCOCC2)s1)Nc1nc2c(s1)CCCC2	-66*	-23	-27%	?	-3%
COc1ccc(C2Nc3ccccc3C(=O)N2Cc2ccccc2)cc1COc1cccc(Cl)c1 (centres undefined)	·	·	·	19%	·
O=C(CNC(=O)c1cccc(OC(F)F)c1)OCc1cc(=O)n2cc(Br)ccc2n1	-56*	-7	-3%	?	-3%
Cc1cc(C)c(NC(=O)CCCN2CCOCC2)c(C)c1	·	6	-1%	-2%	·

Bioassay records as filed in PubChem BioAssay.
